High-throughput results as filed in PubChem BioAssay.
Hits are enriched below; roughly 6% of the tested compounds scored in any of these assays.
D1 potentiator = enhances dopamine response at the human D1 receptor | P21728 | HEK293 TREx D1 cells, calcium flux, dopamine EC20 potentiation | potentiation, % at 10 µM | 360,000 tested, 0.036% active | AID 504651; in the data active = potentiation above about 30%; note: 0% is about no effect
D1 ag = agonists of human D1 dopamine receptor; P21728; HEK293 T-REx D1 cells, calcium flux, agonist mode; activation, % at 2 µM; 360,000 tested, 1% active; AID 504660; in the data active = activation above about 30%; note: 0% is about no effect
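Inducible HEK293 T-REx D1 cells, force-coupled to calcium signalling, were plated at 4000 cells/well with tetracycline and held overnight at 30 C. After no-wash calcium dye loading, compound-evoked calcium rise over 180 s flagged agonists.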
DRD3 agonist = D3 dopamine receptor (human) agonism; D3R DiscoveRx beta-arrestin cells, luminescence, 90 min; max activation, %; 410,000 tested, 0.58% active; in the data active = max activation above about 30%; note: 0% is about no effect
Target sequence (P35462 whole entry, looked up): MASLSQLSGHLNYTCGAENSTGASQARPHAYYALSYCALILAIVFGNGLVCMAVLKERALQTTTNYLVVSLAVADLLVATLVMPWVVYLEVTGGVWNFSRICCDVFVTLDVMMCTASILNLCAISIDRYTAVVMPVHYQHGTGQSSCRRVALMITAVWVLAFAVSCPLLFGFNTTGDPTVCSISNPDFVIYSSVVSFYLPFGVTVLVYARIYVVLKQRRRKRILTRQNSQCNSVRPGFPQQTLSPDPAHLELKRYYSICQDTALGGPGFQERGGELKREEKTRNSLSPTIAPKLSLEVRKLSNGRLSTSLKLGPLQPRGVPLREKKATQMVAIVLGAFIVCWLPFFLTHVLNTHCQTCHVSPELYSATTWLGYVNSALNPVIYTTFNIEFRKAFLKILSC
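Cells at 1500/well, incubated overnight, then treated with pinned compounds (dopamine as control) for 90 min at 37 degrees C. DiscoveRx reagent added for 30 - 60 minutes at room temperature; luminescence read.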
D3 antag = D3 dopamine receptor (human) antagonism; max response, negative = inhibition, %; P35462; 360,000 tested, 2.5% active; D3R cells, DiscoveRx beta-arrestin luminescence, antagonist mode; stronger effect = lower value; in the data active = max response below about -50%; note: % is set by controls: 0 for no effect and ±100 for the full control effect
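Cells expressing the human receptor were seeded at 1500 cells/well, incubated overnight at 37 degrees C in 5% CO2, then exposed to library compounds with dopamine controls for 90 minutes at 37 degrees C before luminescent detection.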
D1 antag = human D1 dopamine receptor antagonism; AID 504652; 360,000 tested, 3.2% active; HEK293 TREx D1 cells, calcium flux, dopamine EC80; stronger effect = lower value; activity change, negative = inhibition, % at 10 µM; P21728; in the data active = activity change below about -30%; note: % is set by controls: 0 for no effect and ±100 for the full control effect
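Kinetic fluorescence of a calcium dye serves as the read-out. D1-expressing Hek293 Trex cells, induced overnight at 30 C, are exposed to compound for 180 s before an EC80 dopamine addition, then read 180 s further.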
Numbers without * were called inactive; u = inconclusive; x = not tested or not shown; ! = a repeat was not active.

SMILES	D1 potentiator	D1 ag	DRD3 agonist	D3 antag	D1 antag
O=C1C2C3C=CC(C4CC34)C2C(=O)N1CCCCN1CCN(c2ccc(F)cc2)CC1 (configuration not stated)	x	x	-32	-85*	x
O=C(O)CCCN1C(=O)NC2NC(=O)NC21 (configuration not stated)	-5	1	-12	-6	-31*
C/C(=N\Nc1ccc(Cl)c(C(=O)O)c1)c1ccccn1	-1	0	-3	-10	0
CC(=O)Nc1cccc(N2C(=O)CC(N3CCC(C(=O)N4CCCCC4)CC3)C2=O)c1 (configuration not stated)	-1	2	4	-59*	2
C/C(=N\NC(=O)CNc1ccc(F)cc1)c1cc2ccccc2o1	-5	2	4	2	-40*
CC(C)(C)n1nnnc1C(c1cccnc1)N1CCN(c2ccccc2)CC1 (configuration not stated)	-3	2	1	10	21
Cc1cccc(/C=N/NC(=O)c2ccc(NC(=O)c3ccc(Cl)cc3)cc2)n1	-12	2	-2	u	-83*
O=C(Cn1c(=O)oc2cc(S(=O)(=O)N3CCCCCC3)ccc21)Nc1ccc(F)cc1F	-3	-1	3	x	-25
CCOc1ccc(CNC(=O)c2cnc3sc(N4CCOCC4)nn3c2=O)cc1	-4	0	6	x	-61*
Cc1ccc(-n2nc(C)c3c2OC(N)=C(C#N)C3c2ccccc2F)cc1 (configuration not stated)	-4	-1	1	-52*	12
COc1ccc(-c2[nH]ncc2CN2CCCC(C(=O)c3ccc(OC)cc3OC)C2)cc1 (configuration not stated)	-6	3	-13	2	-31*
C1=CC2=NC34CCCCC3CC3=C(CCCC3)N4C2=CC1=NC1CCCCC1 (configuration not stated)	x	x	-12	-19	x
COc1ccc(C)cc1NC(=O)Cn1cc(S(=O)(=O)Cc2ccccc2Cl)c2ccccc21	8	5	2	x	-13
Cc1c(C(=O)Nc2ccncc2)sc2nc(-c3ccccc3)cn12	-8	17	3	13	-34*
COc1ccc(OC)c(NC(=O)COC(=O)c2n[nH]c3ccccc23)c1	x	17	12	19	-39*
Cc1cc(OCC(=O)NCc2cccnc2)c2c(C)c(C)c(=O)oc2c1	0	2	5	14	-6
Cc1ccccc1-c1cnc(C(O)c2c(C)cccc2C)[nH]1 (configuration not stated)	x	x	-15	-52*	x
Cc1ccc(C(=O)NCCN2C3=NC[C@H](C)N3C[C@H]2Cc2ccc(O)cc2)cc1Br	-4	-3	-62	-58*	-1
Cc1ccc(N2C(=O)CS(=O)(=O)C23C(=O)N(Cc2ccccc2C)c2ccccc23)cc1Cl (configuration not stated)	-1	4	-1	x	-9
CCOC(=O)c1cnn(-c2ccc(OC)cc2)c1C1CCN(C(=O)OC(C)(C)C)CC1	-1	-1	3	x	-10
Cc1cc(OC(C)C(=O)Nc2c(C(=O)c3ccc(F)cc3)oc3ccccc23)ccc1Cl (configuration not stated)	-1	1	2	x	-4
Cc1cc(C)n(CC(=O)Nc2cc(F)ccc2F)c(=O)c1C#N	1	3	-7	x	-5
O=C(c1ccccc1)N1CCN(CC#Cc2ccccc2)CC1	-3	-1	26	-6	0
COc1ccc(-c2cccc(C3CC=CC4C3C(=O)N(Cc3ccccc3)C4c3ccc(C(F)(F)F)cc3)c2)cc1 (configuration not stated)	-2	7	4	-20	4
CC(C)(C)c1nc(CN2CCOCC2)ccc1O	-5	20	-3	-18	4
SMILES	D1 potentiator	D1 ag	DRD3 agonist	D3 antag	D1 antag
N#C/C(=C\c1c(Oc2ccc(Br)cc2)nc2ccccn2c1=O)c1nc2ccccc2s1	-3	17	19	x	-11
Cc1ccccc1OCC(O)CN1CCN(CCN2C(=O)c3cccc4cccc(c34)C2=O)CC1 (configuration not stated)	-10	-1	-18	-86*	3
COc1cc(SC)ccc1C(=O)Nc1ccc(S(=O)(=O)Nc2nccc(C)n2)cc1	1	2	1	x	-4
CCOC(=O)C1CCCN(S(=O)(=O)c2ccc3c(c2)N(C)C(=O)CC(=O)N3C)C1 (configuration not stated)	0	2	0	-16	-45*!
CC1CCN(CCCCOc2ccc(Br)cc2)CC1	-5	11	-18	-52*	-10
C/C(=N\OC(=O)c1c(-c2c(F)cccc2Cl)noc1C)c1nccs1	-1	6	12	14	9
COc1ccc(C(C)NC(=O)C23CC4CC(CC(C4)C2)C3)cc1OC (configuration not stated)	12	0	3	-4	2
O=C1c2cccc3c(N4CCCCC4)ccc(c23)C(=O)N1c1ccccn1	-6	154*	6	-18	-27
CCOC(=O)C1CCN(C(=O)c2nn(-c3ccc(C)cc3)c(=O)c3c2c2ccccc2n3C)CC1	1	-1	-7	x	-1
CC(C)(C)[C@@H]1COC(=O)[C@H](Cc2ccc(F)cc2)CC/C=C\C[C@H](CC(=O)N(CCO)Cc2ccccc2)C(=O)N1	x	x	4	-14	x
COc1cc(C2C3CN(C)CC=C3C(C#N)=C(N)C2(C#N)C#N)ccc1OC(C)C (configuration not stated)	-16	4	-10	u	-50*
Cc1nc2c(c(C)nn2-c2ccccc2)c(C)c1CCC(=O)Nc1ccc(CN2CCCC2)cc1	-17	22	-13	-18	-39*
CCC(Oc1ccccc1)C(=O)Nc1cc(-c2ccccc2F)nn1-c1ccccc1 (configuration not stated)	-1	13	-10	x	1
O=C1C(Cc2ccccc2)Nc2ncnc(N3CCN(c4ccccc4)CC3)c2N1Cc1ccc(Br)cc1 (configuration not stated)	x	x	-55	-151*	x
Cc1ccc(NC(=O)CCN2CCN(CCO)CC2)cc1C	-1	0	-3	x	3
CCN1CCN(CCCNC(=O)c2csc3c2CCCCC3)CC1	-4	0	-4	-54*	5
Cc1ccc(C)c(N=Nc2ccc(O)c3ncccc23)c1	-8	-1	-6	u	-71*
COc1ccc(CNC(=O)c2c(C)oc3c2C(=O)c2ccccc2C3=O)cc1	0	-2	-7	-72*	11
CC(C)(C)C(=O)OC/C(N)=N/OC(=O)c1ccc(Cl)cc1	-3	7	8	3	-43*
C=CCNC(=O)c1onc(CCl)c1C(=O)OC	0	1	65*	5	-9
C=CCN(c1ccccc1)S(=O)(=O)c1cccc(C(=O)NC2CCN(Cc3ccccc3)CC2)c1	1	3	-27	-79*	-37*
CCOc1ccc2nc(NC(=O)c3nc(SCc4ccc(C)cc4)ncc3Cl)sc2c1	-1	2	6	x	-8
COc1cc2c(=O)n(CCC(=O)NCC3CCCO3)c(=O)n(CC(=O)c3ccc(Cl)cc3)c2cc1OC (configuration not stated)	-7	0	0	139	-30*
CCCCCC(=O)NNC(=O)c1c(O)c2ccccc2n(CC)c1=O	-5	0	-7	u	-28
O=C(COc1ccc(S(=O)(=O)NC2CCCCC2)cc1)NC1CCCC1	-2	4	-2	8	-43*
